Assay results taken from PubChem BioAssay (NCI).
The panel holds about 83,000 compounds, 20% with a hit somewhere; the sample as a whole holds those more often.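 Assay: single dose, 48 h. Readout: percent growth (0 = no net growth; negative = cell death). Active: <10.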 Activity calls are given as the source filed them.

Assays:
Experiment in all cases: NCI-60 one-dose screen, 48 h (100 = growth as untreated, 0 = no growth, -100 = all killed)
SR leukemia = settings: 10 µM unless noted
RPMI-8226 leukemia = settings: 10 µM unless noted
OVCAR-8 ovarian = settings: 10 µM unless noted
OVCAR-5 ovarian = settings: 10 µM unless noted
OVCAR-4 ovarian = settings: 10 µM unless noted
SK-OV-3 ovarian = settings: 10 µM unless noted
IGROV1 ovarian = settings: 10 µM unless noted
OVCAR-3 ovarian = settings: 10 µM unless noted
HS 578T breast = settings: 10 µM
NCI/ADR-RES ovarian = settings: 10 µM unless noted
T-47D breast = settings: 10 µM unless noted
BT-549 breast = settings: 10 µM unless noted
MDA-MB-435 melanoma = settings: 10 µM unless noted
SW-620 colon = settings: 10 µM unless noted
MCF7 breast = settings: 10 µM unless noted
KM12 colon = settings: 10 µM unless noted
HCT-116 colon = settings: 10 µM unless noted
HCC-2998 colon = settings: 10 µM unless noted

Measured: growth

COc1cc2nccc(Oc3ccc(NC(=O)C4(C(=O)Nc5ccc(F)cc5)CC4)cc3)c2cc1O
inactive: SR leukemia 41.3% | RPMI-8226 leukemia 52.8% | OVCAR-8 ovarian 73.7% | OVCAR-5 ovarian 80.8% | OVCAR-4 ovarian 37.1% | SK-OV-3 ovarian 86.5% | IGROV1 ovarian 52.1% | OVCAR-3 ovarian 78.7% | HS 578T breast 42.7% | NCI/ADR-RES ovarian 71.7% | T-47D breast 55.3% | BT-549 breast 79.9% | MDA-MB-435 melanoma 52.6% | SW-620 colon 34.4% | MCF7 breast 51.2% | KM12 colon 22.5%

O=C(CCc1nc2sc3c(c2c(=O)[nH]1)CCC3)NCc1cn(-c2ccccc2)nc1-c1ccccc1
inactive: RPMI-8226 leukemia 90% | OVCAR-8 ovarian 44.3% | OVCAR-5 ovarian 86.2% | SK-OV-3 ovarian 68.5% | IGROV1 ovarian 93% | OVCAR-3 ovarian 16.9% | HS 578T breast 48.4% | NCI/ADR-RES ovarian 69.5% | BT-549 breast 95.6% | MDA-MB-435 melanoma 76.1% | SW-620 colon 28.7% | KM12 colon 85.3%
active: SR leukemia -18% | OVCAR-4 ovarian -48% | T-47D breast -0.261% | HCT-116 colon -27.1%

COc1ccc2c(c1)N(CCO)C1=C(C(=O)OC1)C2c1cccc(Br)c1 (stereo not drawn)
inactive: SR leukemia 17.8% | RPMI-8226 leukemia 18.5% | OVCAR-8 ovarian 14.6% | OVCAR-5 ovarian 32.1% | OVCAR-4 ovarian 52.6% | SK-OV-3 ovarian 28.5% | IGROV1 ovarian 11.2% | HS 578T breast 10.7% | NCI/ADR-RES ovarian 10.7% | T-47D breast 72% | BT-549 breast 15.9% | SW-620 colon 22.5%
active: OVCAR-3 ovarian -51.6% | MDA-MB-435 melanoma -51% | HCT-116 colon 3.89% | KM12 colon -31.2%

COc1ccc(C2=Nn3c(nnc3-c3ccc(Cl)cc3N)SC2)cc1
inactive: SR leukemia 102% | RPMI-8226 leukemia 103% | OVCAR-8 ovarian 98.1% | OVCAR-5 ovarian 99.5% | OVCAR-4 ovarian 103% | SK-OV-3 ovarian 102% | IGROV1 ovarian 114% | OVCAR-3 ovarian 114% | HS 578T breast 113% | NCI/ADR-RES ovarian 115% | T-47D breast 88.1% | MDA-MB-435 melanoma 91.4% | SW-620 colon 108% | MCF7 breast 89.8% | HCT-116 colon 105% | HCC-2998 colon 120% | KM12 colon 110%

Cc1[nH]n(C(=O)c2ccncc2)c(=O)c1N=Nc1ccc(O)c(C(=O)O)c1
inactive: SR leukemia 10.1% | RPMI-8226 leukemia 51.5% | OVCAR-8 ovarian 115% | OVCAR-5 ovarian 123% | OVCAR-4 ovarian 109% | SK-OV-3 ovarian 108% | IGROV1 ovarian 94.7% | OVCAR-3 ovarian 105% | HS 578T breast 96.2% | NCI/ADR-RES ovarian 110% | T-47D breast 132% | MDA-MB-435 melanoma 126% | SW-620 colon 105% | MCF7 breast 109% | HCT-116 colon 75.3% | HCC-2998 colon 117% | KM12 colon 104%

O=C(CI)NCCNc1cccc2c(S(=O)(=O)O)cccc12
inactive: SR leukemia 90.4% | RPMI-8226 leukemia 101% | OVCAR-8 ovarian 110% | OVCAR-5 ovarian 107% | OVCAR-4 ovarian 110% | SK-OV-3 ovarian 106% | IGROV1 ovarian 97.6% | OVCAR-3 ovarian 100% | HS 578T breast 104% | NCI/ADR-RES ovarian 106% | T-47D breast 103% | MDA-MB-435 melanoma 93.2% | SW-620 colon 102% | MCF7 breast 99.9% | HCT-116 colon 96% | HCC-2998 colon 112% | KM12 colon 95.7%

C=CCn1c(C)nc2cc(Nc3nc(Nc4ccc5nc(C)n(CC=C)c5c4)nc4ccccc34)ccc21
inactive: SR leukemia 106% | RPMI-8226 leukemia 98.8% | OVCAR-8 ovarian 98.9% | OVCAR-5 ovarian 107% | OVCAR-4 ovarian 99.5% | SK-OV-3 ovarian 104% | IGROV1 ovarian 102% | OVCAR-3 ovarian 108% | HS 578T breast 100% | NCI/ADR-RES ovarian 101% | T-47D breast 96% | BT-549 breast 106% | MDA-MB-435 melanoma 108% | SW-620 colon 106% | HCT-116 colon 98.9% | HCC-2998 colon 104% | KM12 colon 109%

COc1cc(OC)cc(-c2n/c(=C\c3c(O)[nH]c4ccc(Cl)cc34)cc3c2=Nc2ccccc2-3)c1
active: IGROV1 ovarian -21.3% | SW-620 colon -1.36% | HCT-116 colon 2.45%
inactive: SR leukemia 23.5% | RPMI-8226 leukemia 71.2% | OVCAR-8 ovarian 54.5% | OVCAR-5 ovarian 114% | OVCAR-4 ovarian 16.1% | SK-OV-3 ovarian 114% | OVCAR-3 ovarian 69.7% | HS 578T breast 90.4% | NCI/ADR-RES ovarian 81.6% | T-47D breast 84.9% | BT-549 breast 97.2% | MDA-MB-435 melanoma 99.3% | HCC-2998 colon 103% | KM12 colon 22.8%

COc1cc(-c2csc(NC(=O)Nc3cccc(C(F)(F)F)c3)n2)cc(OC)c1OC
inactive: SR leukemia 67.3% | RPMI-8226 leukemia 18.6% | OVCAR-8 ovarian 22.6% | OVCAR-5 ovarian 80.3% | OVCAR-4 ovarian 29.9% | SK-OV-3 ovarian 80.7% | IGROV1 ovarian 59.6% | OVCAR-3 ovarian 37.7% | HS 578T breast 71.2% | NCI/ADR-RES ovarian 26.5% | BT-549 breast 43.8% | MDA-MB-435 melanoma 57.1% | SW-620 colon 74.3% | HCT-116 colon 46.9% | HCC-2998 colon 81.1% | KM12 colon 34.5%
active: T-47D breast 7.61%

COc1cc(C2C=C(C)N=C3SC=NN32)cc(OC)c1OC (stereo not drawn)
inactive: SR leukemia 102% | RPMI-8226 leukemia 98.9% | OVCAR-8 ovarian 92% | OVCAR-5 ovarian 91.6% | OVCAR-4 ovarian 103% | SK-OV-3 ovarian 111% | IGROV1 ovarian 118% | OVCAR-3 ovarian 116% | HS 578T breast 106% | NCI/ADR-RES ovarian 104% | T-47D breast 109% | BT-549 breast 141% | MDA-MB-435 melanoma 104% | SW-620 colon 105% | HCT-116 colon 111% | HCC-2998 colon 102% | KM12 colon 107%

COc1cc2cc(C(=O)Nc3ccccc3)c(N)nc2cc1OC
inactive: OVCAR-5 ovarian 73% | OVCAR-4 ovarian 22.3% | SK-OV-3 ovarian 23% | OVCAR-3 ovarian 27.8% | HS 578T breast 36.2%
active: SR leukemia -35.8% | RPMI-8226 leukemia -21.2% | OVCAR-8 ovarian -44.8% | IGROV1 ovarian -11.7% | NCI/ADR-RES ovarian -29.1% | T-47D breast -28% | MDA-MB-435 melanoma -84.2% | SW-620 colon -68% | MCF7 breast -88.4% | HCT-116 colon -80.2% | HCC-2998 colon -83.4% | KM12 colon -52%

Cc1cc(C)c2c(n1)sc1c(Nc3ccc(O)cc3)ncnc12
inactive: SR leukemia 13.4% | RPMI-8226 leukemia 39% | OVCAR-8 ovarian 10.8% | OVCAR-5 ovarian 55.4% | OVCAR-4 ovarian 90.6% | SK-OV-3 ovarian 30.5% | IGROV1 ovarian 68.2% | OVCAR-3 ovarian 55.3% | HS 578T breast 82.5% | NCI/ADR-RES ovarian 19.1% | T-47D breast 39.6% | BT-549 breast 50.6% | MDA-MB-435 melanoma 36.6% | SW-620 colon 45.6% | MCF7 breast 20.3% | HCC-2998 colon 63.3% | KM12 colon 50.3%

O=C1/C(=C\c2cccn2Cc2ccc(F)cc2)c2ccccc2N1c1c(Cl)cccc1Cl
inactive: SR leukemia 76% | RPMI-8226 leukemia 74.6% | OVCAR-8 ovarian 81.5% | OVCAR-5 ovarian 81.9% | OVCAR-4 ovarian 34.1% | SK-OV-3 ovarian 96.2% | IGROV1 ovarian 55.8% | OVCAR-3 ovarian 80.7% | HS 578T breast 92.9% | NCI/ADR-RES ovarian 76.1% | T-47D breast 19% | MDA-MB-435 melanoma 107% | SW-620 colon 92% | MCF7 breast 12.6% | HCT-116 colon 70.8% | HCC-2998 colon 81.5% | KM12 colon 54.4%

CC[C@H](Nc1nc(C)nc(N)c1C#N)c1nc2cccc(NCc3ccc(C(=O)NO)cc3)c2c(=O)n1-c1ccccc1
inactive: RPMI-8226 leukemia 10.7% | OVCAR-5 ovarian 22.5% | HS 578T breast 21.6% | NCI/ADR-RES ovarian 59.4% | MDA-MB-435 melanoma 16.8% | KM12 colon 13.3%
active: SR leukemia 0.66% | OVCAR-8 ovarian 2.46% | OVCAR-4 ovarian 5.36% | SK-OV-3 ovarian -16.2% | IGROV1 ovarian 5.14% | OVCAR-3 ovarian 4.73% | T-47D breast 0.805% | SW-620 colon -31.5% | MCF7 breast 5.42% | HCT-116 colon 3.59% | HCC-2998 colon 7.75%

NCCCOc1cc2ccccc2cc1C(=O)NCCCOc1cc2ccccc2cc1C(=O)Nc1ccc(Cl)cc1O
inactive: HS 578T breast 14.5% | NCI/ADR-RES ovarian 29.2%
active: SR leukemia -7.88% | RPMI-8226 leukemia -18.3% | OVCAR-8 ovarian -57.6% | OVCAR-5 ovarian -92.5% | OVCAR-4 ovarian -77.4% | SK-OV-3 ovarian -80.4% | IGROV1 ovarian -31.6% | OVCAR-3 ovarian -31.2% | T-47D breast -67.6% | BT-549 breast -39.8% | MDA-MB-435 melanoma -85.5% | SW-620 colon -73.9% | MCF7 breast -93.5% | HCC-2998 colon -92.3% | KM12 colon -2.6%

CCCc1n(Cc2ccc3ccccc3c2)c2ccccc2[n+]1Cc1ccc2ccccc2c1
inactive: NCI/ADR-RES ovarian 79.4%
active: SR leukemia -46.7% | RPMI-8226 leukemia -60.9% | OVCAR-8 ovarian -71.3% | OVCAR-5 ovarian -27.1% | OVCAR-4 ovarian -16% | SK-OV-3 ovarian -21.5% | IGROV1 ovarian -64.8% | OVCAR-3 ovarian -76.8% | HS 578T breast -8.47% | T-47D breast -9.39% | BT-549 breast -76.6% | MDA-MB-435 melanoma -82.8% | SW-620 colon -74.2% | HCT-116 colon -91.2% | HCC-2998 colon -57.2% | KM12 colon -75%

CCOc1cccc(/C=N/NC(=O)c2ccc(Nc3ccnc(C(F)(F)F)c3)cc2)c1O
active: RPMI-8226 leukemia -23.6% | IGROV1 ovarian -9.15% | MCF7 breast -1.78% | HCT-116 colon 7.55%
inactive: SR leukemia 68.7% | OVCAR-8 ovarian 24.7% | OVCAR-5 ovarian 13.9% | OVCAR-4 ovarian 31.3% | SK-OV-3 ovarian 10.9% | OVCAR-3 ovarian 24.6% | HS 578T breast 11.3% | NCI/ADR-RES ovarian 49.3% | BT-549 breast 14.6% | MDA-MB-435 melanoma 40.2% | SW-620 colon 32.1% | HCC-2998 colon 35.3% | KM12 colon 24.8%

CC(=O)O[C@H]1[C@H](CC#CC#CC[C@@H]2C[C@]3(C)[C@H]4CC=C5[C@H]6[C@@H](C)[C@H](C)CC[C@]6(C(=O)NCCCCCCCCN)CC[C@@]5(C)[C@]4(C)CC[C@H]3C(C)(C)[C@H]2OC(C)=O)C[C@]2(C)[C@H]3CC=C4[C@H]5[C@@H](C)[C@H](C)CC[C@]5(C(=O)NCCCCCCCCN)CC[C@@]4(C)[C@]3(C)CC[C@H]2C1(C)C
inactive: SR leukemia 123% | RPMI-8226 leukemia 95.6% | OVCAR-8 ovarian 108% | OVCAR-5 ovarian 108% | OVCAR-4 ovarian 114% | SK-OV-3 ovarian 108% | IGROV1 ovarian 99.1% | OVCAR-3 ovarian 100% | HS 578T breast 110% | NCI/ADR-RES ovarian 98.1% | BT-549 breast 112% | MDA-MB-435 melanoma 110% | SW-620 colon 97.8% | MCF7 breast 105% | HCT-116 colon 97.7% | HCC-2998 colon 100% | KM12 colon 89.2%
